FBPA Giardia inh: inhibitors of Giardia lamblia fructose-1,6-bisphosphate aldolase; A8B2U2; purified Giardia FBPA; Potency, µM (titrated, usually from 59.6 µM), usual class: inhibitors; hit rate 0.71% among 290,000; AID 2451; further: nearly all actives have a fitted effect of over 55% in size
Target sequence (A8B2U2 whole entry, looked up): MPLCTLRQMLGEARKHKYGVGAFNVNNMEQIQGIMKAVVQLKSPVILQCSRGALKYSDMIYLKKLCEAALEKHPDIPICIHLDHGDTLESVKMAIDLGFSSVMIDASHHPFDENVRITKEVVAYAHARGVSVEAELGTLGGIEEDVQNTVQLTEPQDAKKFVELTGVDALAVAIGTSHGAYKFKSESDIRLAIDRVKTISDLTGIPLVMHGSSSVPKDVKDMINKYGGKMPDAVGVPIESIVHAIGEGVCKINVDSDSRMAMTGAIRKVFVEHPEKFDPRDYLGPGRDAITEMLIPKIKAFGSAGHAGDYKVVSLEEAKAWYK
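40 nM FBPA preincubated 10 min at RT with compound (up to 57.5 uM final), then substrate plus GAPDH/TPI/NAD/arsenate coupling and diaphorase/resazurin added. Fluorescence read after 20 min at RT, 525/598 nm.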
Pf growth 96h: P. falciparum growth inhibition at 96 hours; P. falciparum luciferase reporter growth, 96 h; Potency, µM (highest dose often 28.7 µM), usual class: inhibitors; hit rate 6.9% among 320,000; AID 504834
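Plates of compound plus infected erythrocytes (2% hematocrit, 0.05% parasitemia final) incubate 96 hours, 37 C, 5% CO2. Detection reagent added; reduced luminescence from the parasites' luciferase reporter flags inhibition.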
HCMV inh: human cytomegalovirus inhibition; HFF cells, HCMV-luciferase reporter, 72 h; active compounds read low; AID 1259415; activity change, negative = inhibition, % at 57.5 µM; hit rate 4.5% among 410,000; in the data active means activity change below about -60%; inconclusive means no clear call, values can overlap the other calls; inactive means above about -39%
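After 16 h attachment at 37C, HFF cells received test compound and HCMV-luciferase (1 PFU/cell); reporter luminescence read 72 h later, data normalized against buffer-only and known inhibitor Salinomycin.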
Sm TGR inh: blocks Schistosoma mansoni thioredoxin glutathione reductase | Q962Y6 | purified TGR, DTNB reduction, TNB absorbance 405 nm | Potency, µM (titrated, usually from 114 µM), actives largely listed as inhibitors | hit rate 3% among 360,000 | AID 485364; further: nearly all actives have a fitted effect of over 60% in size
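TGR 20 nM + NADPH 100 uM (dispensed conc.), cpd preinc 15 min RT; start with NADPH (500 uM addition) then DTNB (15 mM addition). Kinetic TNB absorbance, 405 nm filter. Four-parameter Hill fit across titration.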
Pf growth 48h: P. falciparum growth inhibition at 48 hours (one generation). P. falciparum luciferase growth in erythrocytes, 48 h. Potency, µM (titrated, usually from 28.7 µM), actives largely listed as inhibitors. hit rate 5.9% among 310,000. AID 504832
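Erythrocytes infected with P. falciparum carrying an integrated firefly luciferase reporter (2% hematocrit, 0.1% parasitemia final) were exposed to compounds in RPMI 1640 with 0.5% Albumax at 37 C, 5% CO2. Growth inhibition was scored as reduced luminescence.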
A number is an active result; n = inactive; u = inconclusive; x = no result shown; ! = a repeat was not active; [ ] = remark or other dose. Rows were chosen to be rich in hits. Some 14% of all compounds tested hit in one or more screens of this group. Unless noted, the call rests on the fitted dose curve; in most records, active means well fitted curve in the direction sought with a large enough effect; inconclusive means small, poorly fitted or top-dose-only effect, or another doubt; inactive means no such curve, though single readings can be large; an effect the other way counts as inactive or inconclusive.

SMILES	FBPA Giardia inh	Pf growth 96h	HCMV inh	Sm TGR inh	Pf growth 48h
NC(=O)C1(N2CCCCC2)CCN(CCCC(=O)c2ccc(F)cc2)CC1	n	u	x	x	n
Cc1cc(=O)oc(C)c1C(=O)NCCCN1CCN(c2ccc(F)cc2)CC1	x	0.738µM	n	n	u
COc1ccc(CNC(=O)c2ccc3c(c2)N(Cc2cccc(Cl)c2)C(=O)c2ccccc2S3)c(OC)c1	x	x	n	n	x
CCO[C@H]1OC(C(=O)N2CCN(Cc3ccc4c(c3)OCO4)CC2)=C[C@@H](c2cn(C(C)=O)c3ccccc23)[C@@H]1CCCO	n	7.4µM	n	n	1µM
COc1cc(-c2nc(S(=O)(=O)c3ccc(Cl)cc3)c(N3CCOCC3)o2)cc(OC)c1OC	n	x	x	u	u
O=C1Nc2cc(C(=O)N3CCN(c4ccccc4F)CC3)ccc2NC1CSCc1ccccc1F (centres undefined)	n	u	x	u	n
CCCN1CCCc2cc(CN(CCCN3CCOCC3)C(=O)Nc3ccc(OCC)cc3)ccc21	n	5.86µM	n	n	x
C/C(=N\NC(=O)Cc1ccccc1)c1cccnc1	x	n	n	n	n
COc1cc(C(=O)NCC(c2ccco2)S(=O)(=O)c2cccs2)cc(OC)c1OC (centres undefined)	x	x	n	8.91µM	x
COc1cccc2[nH]c3c(N4CCN(Cc5ccc6c(c5)OCO6)CC4)ncnc3c12	n	n	u	n	u
CCOC(=O)C1CCN(C(=O)COc2ccc(S(=O)(=O)N3CCCC3)cc2C)CC1	n	3.29µM	n	n	n
CC(=O)c1cccc(NC(=O)Cn2c(=O)c(CNc3ccc(C)cc3)cc3cc4c(cc32)OCCO4)c1	x	x	n	n	x
CN(C)CCn1c2c(c(SCC(=O)N3CCc4ccccc43)nc1=O)CCCC2	x	u	n	n	n
CCCCN(C(=O)c1cc(Cl)nc2ccccc12)c1c(N)n(CCCC)c(=O)[nH]c1=O	x	n	n	n	u
COc1ccccc1[C@]1(C)ON(c2ccccc2C(F)(F)F)C1=O	x	0.83µM	n	n	1µM
O=C(c1ccc(N2CCN(C(=O)c3cccc(F)c3)CC2)cc1)c1cccc(F)c1	x	u	n	n	13.1µM
Cc1ccc(N2C(=O)CC(Sc3cccs3)C2=O)cc1 (centres undefined)	n	n	n	7.1µM	n
O=C(N/N=C/c1sc(N2CCOCC2)nc1-c1ccccc1)c1ccccc1Cl	n	u	n	n	10.4µM
CC1CC(C)CN(S(=O)(=O)c2ccc(NC(=O)[C@@H]3CCCN3C(=O)c3cccs3)cc2)C1 (some centres undefined)	x	u	n	n	12µM
CCOc1ccc(NC(=O)C(NS(=O)(=O)c2ccc3c(c2)CCN3C(C)=O)C(C)C)cc1 (centres undefined)	x	x	n	n	x
Oc1ccc(/C=N/Nc2ccc(Cl)nn2)c(O)c1O	u	u	n	14µM	n
CCCOc1ccc(/C=C2/C(=O)ON=C2C)cc1OCC	n	n	n	n	n
Cc1ccc(Cl)cc1N1CCN(Cc2nnnn2Cc2ccco2)CC1	n	8.28µM	n	n	n
Cc1ccc(NC(=O)CN(C)S(=O)(=O)c2ccc3c(c2)n(C)c(=O)c(=O)n3C)cc1	x	12µM	u	n	u
Cc1ccc(S(=O)(=O)N2CC3=C(C2)C2CC2(C)C3)cc1 (centres undefined)	x	x	n	x	x
SMILES	FBPA Giardia inh	Pf growth 96h	HCMV inh	Sm TGR inh	Pf growth 48h
C[C@H](NC(=O)[C@@H]1Cc2ccccc2CN1C(=O)OC(C)(C)C)C(=O)NCC1CCCO1 (some centres undefined)	n	n	n	n	n
Cc1ccc(N2C(=O)c3ccc(C(=O)N4CCN(c5ccc(C)c(C)c5)CC4)cc3C2=O)cc1	n	n	-70	n	n
CCCCCCCCCC[N+](C)(C)CC/C=C1/c2ccccc2Sc2ccc(Cl)cc21	n	3.7µM	x	18µM	x
CCCN1C(=O)c2cc(C(=O)Nc3ccccc3OC)ccc2C1Nc1ccccc1OC (centres undefined)	n	u	n	n	10.4µM
OCc1cn(-c2ccccc2)nc1-c1ccc(-c2nn(-c3ccccc3)cc2CO)cc1	n	n	n	n	n
O=C(COc1ccccc1-c1ccccc1)N/N=C/c1cccc2ccccc12	n	9.28µM	-81.7	n	u
Fc1ccc(-c2c[nH]c(=S)n2Cc2ccccc2)cc1	n	u	n	n	10.4µM
CCCCNc1nc2ccccc2n1CC(=O)N1CCc2ccccc2C1	n	3.7µM	n	n	12µM
Cc1nn(Cc2c(Cl)cccc2Cl)c(C)c1NC(=O)c1sc2ccccc2c1Cl	n	u	-85	n	x
CCN(CC)c1cc2nc(C)n(Cc3ccccc3)c(=O)c2cc1NC(=O)C1CC1	n	n	n	n	7.4µM
O=C(CSc1nc2ccccc2n1CC(=O)N1CCCC1)Nc1nccs1	n	2.6µM	n	n	n
CC(C)C(=O)N1CCN(c2ccccc2NC(=S)NC(=O)c2cccs2)CC1	n	n	n	n	u
Cc1ccc(NC(=O)COC(=O)c2cccc(C)c2[N+](=O)[O-])cc1S(=O)(=O)N1CCCCC1	x	x	n	x	x
COc1cc(OC)c(NC(=O)CC(C)S(=O)(=O)c2ccc3c(c2)NC(=O)CO3)cc1Cl (centres undefined)	x	x	n	n	x
Cc1cc(N2CCOCC2)nc2ccc(Cl)cc12	n	n	n	n	n
O=[N+]([O-])c1ccc(-c2ccc(/C=N/Nc3nc(NCc4ccccc4)nc(N4CCOCC4)n3)o2)cc1	n	u	-88.1	n	1.47µM
COC(=O)C1CCN(c2cc(=O)n(-c3ccccc3Cl)c(=O)[nH]2)CC1	n	n	n	n	6.6µM
O=C(Nc1ccccc1)C1=C[C@H](C2CCCCC2)C[C@H](OCc2ccc(CO)cc2)O1	n	u	u	n	u
CC(CCc1ccccc1)NCc1cccc2ccccc12 (centres undefined)	n	u	n	n	u
CCNCC(=O)N1c2ccccc2CCc2ccc(NC(=O)OCC)cc21	n	n	x	n	10µM
C=CCn1c(SCC(=O)c2ccc(O)c(O)c2)nnc1-c1ccc(OC)cc1	x	u	n	n	2.62µM
COC(=O)c1cccc(OCCCN2CCC(C(O)(c3ccccc3)c3ccccc3)CC2)c1	x	x	n	x	x
COc1cc(NC(=O)CN2C(=O)NC(C)(c3ccc4ccccc4c3)C2=O)c(C)cc1[N+](=O)[O-] (centres undefined)	n	u	n	n	u
COc1ccc(OC)c(S(=O)(=O)Nc2cccc3ccc(O)cc23)c1	x	x	-62	x	x
Cc1cc(C)cc(-n2ccn(Cc3ccccc3C)c(=O)c2=O)c1	x	x	u	n	x
SMILES	FBPA Giardia inh	Pf growth 96h	HCMV inh	Sm TGR inh	Pf growth 48h
COc1cccc(C(C)(O)c2nc(-c3cccc4cccnc34)cs2)c1 (centres undefined)	x	x	n	x	x
CC(C)SCCCOc1ccc(C(C)(C)C)cc1	n	n	-86	n	x
COc1ccc(NC(=O)COC(=O)CCOc2ccccc2C)cc1Cl	x	n	n	n	n
CCCCC(=O)NC(=O)NC(c1ccccc1)c1ccccc1	n	u	n	n	u
O=C(c1ccc2c(c1)N(Cc1ccccc1)C(=O)c1ccccc1S2(=O)=O)N1CCN(Cc2ccccc2)CC1	x	x	u	n	x
CCn1cc(C(=O)O)c(=O)c2cc(F)c(N/N=C/c3ccccc3[N+](=O)[O-])cc21	n	n	-71	n	n
COCCNC(=S)Nc1cccc2cnccc12	u	n	n	u	n
COc1ccc2[nH]c(=O)c(CN(CCN3CCCC3)C(=O)Nc3ccccc3Cl)cc2c1	n	n	-88	n	u

Screening data: PubChem, National Center for Advancing Translational Sciences (NCATS)
